# Compounds without any hit were thinned out: in the full panel of roughly 83,000, 20% have a hit.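 Percent growth is the endpoint: 0 to 100 indicates growth inhibition (40 means 60% inhibition), 0 means no net growth, and negative values indicate cell death.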 Unmarked numbers belong to inactive results. Activity calls are given as the source filed them. Rule for the calls: active = growth percent below 10; inactive = the rest.
# Assays:
# Assay in all cases: NCI-60 one-dose screen, 48 h (100 = growth as untreated, 0 = no growth, -100 = all killed)
# Settings in all cases: 10 µM unless noted
# [1] = system: SK-MEL-2 melanoma
# [2] = system: EKVX NSCLC
# [3] = system: SN12C renal
# [4] = system: UO-31 renal
# [5] = system: TK-10 renal
# [6] = system: ACHN renal
# [7] = system: CAKI-1 renal
# [8] = system: A498 renal
# [9] = system: CCRF-CEM leukemia
# [10] = system: MOLT-4 leukemia
# [11] = system: SR leukemia
# [12] = system: RPMI-8226 leukemia
# [13] = system: OVCAR-8 ovarian
# [14] = system: OVCAR-5 ovarian
# [15] = system: OVCAR-4 ovarian
# [16] = system: SK-OV-3 ovarian
# [17] = system: IGROV1 ovarian
# [18] = system: OVCAR-3 ovarian
# [19] = system: HS 578T breast
# [20] = system: NCI/ADR-RES ovarian
SMILES,growth [1],growth [2],growth [3],growth [4],growth [5],growth [6],growth [7],growth [8],growth [9],growth [10],growth [11],growth [12],growth [13],growth [14],growth [15],growth [16],growth [17],growth [18],growth [19],growth [20]
CN1CCN(c2ccc(Nc3nc(NCCCNS(=O)(=O)c4ccc(F)cc4)c4sccc4n3)cc2)CC1,107%,93.5%,82%,64.7%,140%,70.4%,67.6%,128%,31.1%,21.6%,7.3% (active),12.5%,77.3%,86.7%,60%,115%,81.6%,97.4%,55.6%,87.8%
Cn1c(SCC(=O)c2ccc(Br)cc2)nc2ccccc2c1=O,102%,82.2%,96.6%,75.9%,117%,96.1%,85.4%,92.7%,91.9%,99%,89.6%,77.7%,96.8%,106%,81.8%,98.9%,90.5%,102%,102%,96.5%
Cc1csc(/N=C(N)/N=C(\N)c2cccc(Br)c2)n1,101%,88.9%,90.7%,86.4%,149%,97.7%,85.7%,81.5%,98.6%,96.5%,66.9%,102%,96.5%,102%,95.5%,91.5%,81.4%,107%,95.1%,72.7%
C#CCN(C)CCCOc1ccc(NC(=O)CCCCCCC(=O)NO)cc1Cl,32.7%,51.5%,41.2%,26.3%,1.34% (active),20.3%,17.9%,-12.1% (active),15.5%,16.9%,13.7%,0.211% (active),17.7%,12.8%,41.9%,18.2%,17%,27.8%,19.7%,65.4%
CCOC(=O)c1c(NCC(=O)Nc2cccc([N+](=O)[O-])c2)sc(C(C)=O)c1C,-15% (active),0.605% (active),12.6%,-12.7% (active),-22.6% (active),-13.5% (active),-30.8% (active),-75.3% (active),4.89% (active),3.1% (active),0.317% (active),-14.1% (active),-8.65% (active),1.07% (active),4.88% (active),-13.4% (active),22%,-37.2% (active),-23.9% (active),-28.3% (active)
O=C(CSc1nc2ccccc2c(=O)n1-c1ccc(Cl)c(Cl)c1)Nc1ccc(S(=O)(=O)Nc2ccc(Cl)nn2)cc1,103%,94.5%,96.4%,79.8%,118%,95.3%,82.1%,103%,97%,97.2%,108%,106%,94%,91.1%,97.7%,88.8%,95.8%,106%,91.2%,99.8%
O=C(/C=C/c1ccccc1)c1cccc(O)c1,108%,98.6%,98.8%,76.2%,108%,106%,91.5%,105%,77.8%,85.2%,67.5%,-17.9% (active),92.3%,101%,105%,107%,97.8%,106%,114%,107%
CN1CCN(c2ccc(Nc3nc(NCCCNS(=O)(=O)c4cccc(F)c4)c4sccc4n3)cc2)CC1,96.8%,83.3%,67.4%,54.2%,91.6%,7.69% (active),17.9%,67.6%,19.2%,13.3%,9.04% (active),7.54% (active),50.2%,73.4%,18.3%,115%,68.9%,9.74% (active),50.4%,70.8%
C#C[C@]1(O)CC[C@H]2[C@@H]3CC=C4c5sc(Nc6cc(C)cc(C)c6)nc5CC[C@]4(C)[C@H]3CC[C@@]21C,14%,-3.54% (active),51.4%,8.23% (active),62.8%,34.3%,11%,-3.87% (active),10.7%,0.923% (active),11.6%,-27.3% (active),53%,54.5%,47.7%,-38.7% (active),46.8%,48.9%,-10.8% (active),47.7%
COC(=O)N1CCN(CCNCc2ccc(NC(=O)c3ccc(C)c(C#Cc4cnc5cccnn45)c3)cc2C(F)(F)F)CC1,4.46% (active),48.9%,39.8%,26.8%,68.9%,29.6%,20.2%,47.8%,10.8%,8.21% (active),-7.7% (active),-6.11% (active),31.6%,46.2%,31.1%,83.1%,11.3%,64.8%,-2.16% (active),6.71% (active)
CC(Nc1c(C#N)cnc2ccc(-c3cncc(O)c3)cc12)c1ccccc1 (stereo not given),-43.6% (active),-13.6% (active),-5.67% (active),-9.46% (active),-13.2% (active),3.13% (active),7.08% (active),45%,10.6%,2.65% (active),6.19% (active),11.3%,13%,25.6%,-17.5% (active),-3.84% (active),-20.3% (active),7.92% (active),-18.3% (active),12.4%
C=C1CCc2nc(SCC(=O)O)ccc2N1,104%,101%,97.1%,91.1%,100%,102%,97.3%,85.7%,96.9%,97.5%,115%,114%,105%,97.1%,104%,98.8%,104%,117%,101%,98.8%
CCN(CC)S(=O)(=O)c1ccc(-c2nc(C(Cl)Cl)nc3cc(C)nn23)cc1,89.4%,25.8%,58.6%,46.4%,79.4%,8.7% (active),29.6%,74.8%,48.9%,36.1%,9.52% (active),-7.21% (active),12.3%,41.5%,34.4%,18.4%,12%,21.1%,35.6%,14%
CCN(CC)S(=O)(=O)c1ccc(-c2nc(C(Cl)Cl)nc3cc(-c4ccc(F)cc4)nn23)cc1,82.3%,32%,67.6%,27.6%,49.9%,0.483% (active),12%,56.2%,73.9%,56.6%,30.8%,6.42% (active),27.6%,51.6%,45.2%,42.7%,56.9%,16.8%,36.4%,23.5%
N#C/C(=N\Nc1ccc(F)cc1)C(=O)Nc1cc(-c2ccccc2)nn1-c1ccccc1,4.66% (active),5.52% (active),1.17% (active),3.54% (active),26.6%,1.44% (active),2.61% (active),-4.27% (active),15.7%,21.9%,24.1%,11.9%,11%,19.8%,1.96% (active),-14.8% (active),24.7%,11.2%,25.9%,3.07% (active)
